The values that follow come from PubChem BioAssay AID588501 (NMMLSC, 2011).

Among all 360,000 compounds or so, about 420 (0.12%) were called active. Many of the other results were omitted from the sample, so actives are more common in it than they were. Unmarked numbers belong to inactive results. No stated cut-off is given here; in the data, active means inhibition above about 30%; inconclusive means no clear call, values can overlap the other calls; inactive means below that.

For orientation: inhibition means the relative decrease from the control value, in per cent.

The test deals with Lethal factor (Bacillus anthracis) (UniProt P15917). Put plainly: Bacillus anthracis LF protease inhibitors, primary screen, biochemical, multiplex microsphere, MLPCN library (AID 588501). Further: plate controls were buffer without enzyme for full effect and enzyme alone for no effect. The conditions noted are these: multiplex microsphere protease cleavage assay, at 10 µM, active compounds read high.
Lethal factor (Bacillus anthracis), sequence (P15917 whole entry, looked up): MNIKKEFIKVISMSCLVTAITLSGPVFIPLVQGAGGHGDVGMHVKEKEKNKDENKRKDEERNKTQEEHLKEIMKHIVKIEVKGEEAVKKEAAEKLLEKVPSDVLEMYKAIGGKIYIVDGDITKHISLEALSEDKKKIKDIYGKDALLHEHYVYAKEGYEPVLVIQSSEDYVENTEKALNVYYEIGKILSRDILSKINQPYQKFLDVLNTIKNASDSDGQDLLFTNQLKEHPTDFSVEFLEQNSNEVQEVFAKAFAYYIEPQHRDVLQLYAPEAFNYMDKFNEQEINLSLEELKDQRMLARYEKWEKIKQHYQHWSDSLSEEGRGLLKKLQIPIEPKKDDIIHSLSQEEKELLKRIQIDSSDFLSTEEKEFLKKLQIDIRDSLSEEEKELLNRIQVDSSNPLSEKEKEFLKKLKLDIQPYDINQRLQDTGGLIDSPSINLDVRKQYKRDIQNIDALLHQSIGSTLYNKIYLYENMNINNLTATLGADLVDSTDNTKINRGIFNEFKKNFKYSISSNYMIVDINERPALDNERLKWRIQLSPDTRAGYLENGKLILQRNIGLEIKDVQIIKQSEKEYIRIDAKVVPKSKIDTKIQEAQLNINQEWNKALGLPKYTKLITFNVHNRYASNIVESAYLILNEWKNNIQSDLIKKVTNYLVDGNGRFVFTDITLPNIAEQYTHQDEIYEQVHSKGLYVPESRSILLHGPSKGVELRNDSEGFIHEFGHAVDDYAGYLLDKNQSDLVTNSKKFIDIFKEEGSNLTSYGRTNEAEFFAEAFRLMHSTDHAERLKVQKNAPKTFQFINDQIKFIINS
Take `COC(=O)Cc1ccc(N(Cc2ccccc2F)S(=O)(=O)c2ccc(Br)cc2)cc1`: the inhibition is -0.1%.
With `CCC(=O)Nc1cccc(NC(=O)CSc2nnnn2C2CCCC2)c1`, the inhibition was 3.1%.
Regarding `CCc1nc2ccc(C(=O)NC3CCN(Cc4ccccc4)CC3)cn2c1N(C)CCN1CCOCC1`, the inhibition is -2.5%.
As for `COc1ccccc1N1CCN(CC(=O)NC(=O)NCc2ccco2)CC1`, the inhibition was 2.9%.
Take `CC(=O)Nc1ccc(Oc2ccc3c(c2)C(=O)NC3=O)cc1`: the inhibition was 30.3% (active).
The figure for `Cc1ccc(-c2csc(N3CCN(c4cc5c(cc4Cl)nc(-c4ccncc4)n5CCOCCO)CC3)n2)cc1` is -0.9%.
Under `O=C(NCc1ccccc1Cl)NC(=O)c1csc([N+](=O)[O-])c1` stands -4.7%; under `Cc1c(Br)ccc(NC(=O)COc2ccccc2C(N)=O)c1C`, 0.9%.
For `COCC(C)NCc1cc(Br)ccc1OC` (stereo not drawn), the inhibition was -4.9%.
Under `C/C=C/C(=O)Nc1nnc(C(C)C)s1` stands -0.2%; under `COc1cc(NC(=O)CSc2nnc3ccc(-c4ccncc4)nn23)cc(OC)c1`, -3.6%; under `CC(=O)Nc1ccc(NC(=O)c2ccc3c(c2)C(=O)N(c2ccccc2C)C3=O)cc1`, 0.3%.
Regarding `O=C(NNC(=O)c1ccccc1[N+](=O)[O-])Nc1ccccc1C(F)(F)F`, the inhibition is -1.8%.
With `CN1C(=O)/C(=C\c2ccc(-c3ccccc3)o2)SC1=S`, the inhibition is 30.1% (active).
Turning to `CC1CCN(CC(=O)Nc2nccs2)CC1`, the inhibition is -13.6%.
Take `CCCCNc1ccc(C(=O)Nc2cccc(C)n2)cc1[N+](=O)[O-]`: the inhibition is -4.4%.
The figure for `O=C(COc1ccc2c(C(F)(F)F)cc(=O)oc2c1)Nc1ccc2c(c1)OCCO2` is -1.9%; for `Cc1ccc(NC(=O)C2CCN(S(=O)(=O)c3ccc4c(c3)NC(=O)CO4)CC2)cc1C` it is 1.3%; for `COC(=O)C[n+]1cccc2ccccc21` it is 29.8% (active).
Consider `O=C(Nc1cccc(F)c1)NC1CCCc2ccccc21` (stereo not drawn), for which the inhibition was 0.6%.
For the molecule `O=C1NC[C@H](CCCCN2C[C@H](Cc3ccc(O)cc3)N(CCc3ccccc3)C(=O)C2=O)N(CCc2ccccc2)C1=O`, the inhibition was -11.9%.
For the molecule `O=C(NNC1=NCCC1)c1cccc(S(=O)(=O)N2CCCCC2)c1`, the inhibition is -3.2%.
As to `O=C(O)c1ccc(S(=O)(=O)N2CCC(Cc3ccccc3)CC2)cc1`, the inhibition is -1.5%.
As to `Cn1c(SCC(=O)c2ccccc2)ncc(C(=O)Nc2ccc(F)cc2)c1=O`, the inhibition was -1.5%.
For `Cc1cc(NCc2cccnc2)no1`, the inhibition was 4.1%.
The figure for `O=C(CN1CCOCC1)Nc1c(Cl)cc(Cl)cc1Cl` is 3.3%; for `O=c1oc2ccccc2c(CNc2ccccc2)c1[N+](=O)[O-]` it is 7.9%; for `CC(=O)Nc1ccc(S(=O)(=O)NCC(=O)OCC(=O)c2ccc[nH]2)cc1` it is 4.9%.
The figure for `O=C1N[C@@H](Cc2ccccc2)C(=O)N2[C@H]1C[C@]1(Br)c3ccccc3N(S(=O)(=O)c3ccccc3)[C@H]21` is -0.3%; for `Fc1ccccc1OCCCCn1cncn1` it is 7.4%; for `Cc1noc(C)c1CSc1nnc2ccc3ccccc3n12` it is -0.1%.
Under `COc1cc(-c2nc(S(=O)(=O)c3ccc(Cl)cc3)c(N(C)C)o2)cc(OC)c1OC` stands 0%.
As to `Cc1cccc(N2CCN(C(=O)CCS(=O)(=O)c3ccc4c(c3)NC(=O)C(C)S4)CC2)c1C` (stereo not drawn), the inhibition is -3%.
The figure for `COC(=O)CNS(=O)(=O)c1ccc(Cc2ccc(S(=O)(=O)NCC(=O)OC)cc2)cc1` is -2.1%.
For `COc1ccc(NC(=S)N2CCc3cc(OC)c(OC)cc3C2)cc1`, the inhibition was -2.2%.
Consider `CC(C)N(C(=O)Cn1cc(SCC(=O)N2CCCC2)c2ccccc21)C(C)C`, for which the inhibition is -0.2%.
For `OCC1(Cc2ccccc2C(F)(F)F)CCN(Cc2cccc3cnccc23)CC1`, the inhibition was -3.3%.
The figure for `Cc1cc(C)c(CN2CCN(C(=O)Cn3ccc(NC(=O)OCc4ccccc4)nc3=O)CC2)c(C)c1` is -0.5%; for `O=S(N1CCCCCC1)C12CC3CC(CC(C3)C1)C2` (stereo not drawn) it is -5.3%.
Regarding `CCN(C(=O)COC(=O)c1ccccc1O)c1cccc2ccccc12`, the inhibition was -1.8%.
For `Nc1ncnc2c1cnn2C1CC(O)C(CO)O1` (stereo not drawn), the inhibition is -1.1%.
Under `COc1cc(S(=O)(=O)N2CCN=C2c2ccccc2)ccc1Cl` stands -0.6%.
Under `COc1ccc(OCC(=O)NCCc2ccc(S(N)(=O)=O)cc2)cc1` stands -1.2%.
